Results on 36 molecules are retold here after ChEMBL document CHEMBL3433997, “St. Jude Leishmania screening dataset” (2016).

Assay type in all cases: functional
Assay [1] has as its target Solute carrier family 2, facilitated glucose transporter member 1 (Homo sapiens) (UniProt P11166). Nature of the assay: ST_JUDE_LEISH: Cytotoxicity at 2uM final concentration against transgenic Leishmania Mexicana promastigotes LmGLUT1 that are glucose transport deficient and complemented with the human glucose transporter GLUT1. Activity is measured by DNA content using SYBR green in vitro.

Assay [2] deals with Hexose transporter 1 (Plasmodium falciparum) (UniProt O97467). Nature of the assay: ST_JUDE_LEISH: Cytotoxicity at 2uM final concentration against transgenic Leishmania Mexicana promastigotes LmPfHT that are glucose transport deficient and complemented with the Plasmodium falciparum hexose transporter. Activity is measured by DNA content using SYBR green in vitro.
Assay [3] addresses Glucose transporter (Leishmania mexicana) (UniProt O61059). Put plainly: ST_JUDE_LEISH: Cytotoxicity at 2uM final concentration against transgenic Leishmania Mexicana promastigotes LmGT2 that are glucose transport deficient and complemented with the L. Mexicana glucose transporter 2. Activity is measured by DNA content using SYBR green in vitro.

SMILES strings stand for the structures.

Sequence of Solute carrier family 2, facilitated glucose transporter member 1 (Homo sapiens) (P11166 whole entry): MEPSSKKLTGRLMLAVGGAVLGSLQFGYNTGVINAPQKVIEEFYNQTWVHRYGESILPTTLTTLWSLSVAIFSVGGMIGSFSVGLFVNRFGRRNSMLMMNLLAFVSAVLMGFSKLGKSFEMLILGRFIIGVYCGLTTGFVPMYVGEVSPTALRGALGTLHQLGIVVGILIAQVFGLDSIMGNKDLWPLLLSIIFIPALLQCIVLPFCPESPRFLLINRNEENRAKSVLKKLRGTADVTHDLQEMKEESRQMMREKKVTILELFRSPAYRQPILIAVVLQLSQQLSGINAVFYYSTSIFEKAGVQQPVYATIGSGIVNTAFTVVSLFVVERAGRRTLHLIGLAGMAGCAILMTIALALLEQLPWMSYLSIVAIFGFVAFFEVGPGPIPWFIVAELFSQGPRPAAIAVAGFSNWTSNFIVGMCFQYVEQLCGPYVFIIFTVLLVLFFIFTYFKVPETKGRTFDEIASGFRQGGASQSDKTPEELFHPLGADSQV

Regarding `Cn1cnnc1Sc1ccc(CN2CCOc3ccc(C4=CCCCC4)cc3C2)o1`, the inhibition in assay [1] amounted to 0.65%; in assay [2], 1.97%; in assay [3], 1%.

For the molecule `Cc1ccc(NC(=O)NC2CCN(CCCCCNC(=O)/C=C/c3ccc(Cl)c(Cl)c3)CC2)cc1C`, the figures for the inhibition in assay [1], in assay [2] and in assay [3] were -0.29%, -0.57% and -1.51%, respectively.

As to `Cc1cc(N[C@@H](Cc2ccccc2)C(=O)NCc2cccs2)nc(NCCc2cccnc2)n1`, the inhibition in assay [1] was found to be 1.39%; in assay [2], 1.61%; in assay [3], 1.02%.

In the case of `N#Cc1ccc2c(c1)CCN(CCC1CCC(NC(=O)c3cc4cccc([N+](=O)[O-])c4[nH]3)CC1)C2` (stereo not drawn), the inhibition in assay [1] came out at 10.1%; in assay [2], 10.8%; in assay [3] it was 9.97%.

Take `NC1=Nc2ccc(Cl)cc2C1(O)c1ccccc1` (stereo not drawn): the inhibition in assay [1] stood at 1.25%; in assay [2], 1.33%; in assay [3] it was 0.97%.

In the case of `O=C(NC(Nc1ccc([N+](=O)[O-])cc1)C(Cl)(Cl)Cl)c1cccc(Cl)c1` (stereo not drawn), the inhibition in assay [1] was found to be 4.07%; in assay [2], 3.95%; in assay [3], 3.37%.

Take `COc1ccc(CCN(C)CCCOc2ccc(NC(=O)COc3cccc4sc5ccccc5c(=O)c34)cc2)cc1OC`: the inhibition in assay [1] was -2.54%; in assay [2] it was -2.87%; in assay [3] it was -0.2%.

As to `O=C(Nc1cccc(-c2cccc(-c3nc4cc(C(F)(F)F)ccc4[nH]3)c2)c1)c1ccoc1`, the figures for the inhibition in assay [1], in assay [2] and in assay [3] were 10.4%, 10.1% and 8.15%, respectively.

`CN(CCCc1c[nH]c2ccccc12)CCC1CCC(NC(=O)/C=C/c2ccc(Cl)c(Cl)c2)CC1` (stereo not drawn): the values for the inhibition in assay [1], in assay [2] and in assay [3] were 3.61%, 2.63% and 1.8%, respectively.

Take `O=C(Nc1ccc(-c2cccc(-c3nc4ccccc4[nH]3)c2)cc1)Nc1ccc(F)c(F)c1F`: the inhibition is 0.73% in assay [1], -0.07% in assay [2] and 0.32% in assay [3].

On to `CCc1cn2c3c(cc(C(=O)N[C@@H](Cc4ccccc4)[C@H](O)CNCc4ccccc4)cc13)N(C)S(=O)(=O)CC2`, for which the results for the inhibition in assay [1], in assay [2] and in assay [3] were -0.83%, -0.74% and 0.13%, respectively.

As to `CC(=O)c1nccc(C)c1N`, the figures for the inhibition in assay [1], in assay [2] and in assay [3] were 2.66%, 1.53% and 2.57%, respectively.

As to `N#Cc1ccc(CN2CCC(Oc3ccc(NC(=O)c4cccs4)cc3)CC2)cc1`, the inhibition in assay [1] was -0.02%; in assay [2] it was 1.99%; in assay [3], 4.28%.

For the molecule `Cc1c(F)cc(C(=O)NC2CC2)cc1-c1ccc2c(c1)c(C)nn2S(=O)(=O)c1cccs1`, the inhibition in assay [1] was found to be 4.6%; in assay [2], 3.16%; in assay [3], 2.8%.

`CN1CCC(NCCS(=O)(=O)c2cccc(Nc3ccc(-c4cccc(F)c4)cn3)c2)CC1`: the inhibition is 0.4% in assay [1], 0.91% in assay [2] and -0.71% in assay [3].

`CCCCCCCN1CC[C@@H](CCCc2ccnc3ccc(OCCCCN/C(N)=N/O)cc23)[C@@H](CC)C1`: the inhibition in assay [1] was 4.19%; in assay [2] it was 2.68%; in assay [3], 2.04%.

Regarding `CNc1c2c(nc3ccc(NC(=O)CCCCCCc4ccccc4)cc13)CCCC2`, the inhibition came out at 5.72% in assay [1], 8.7% in assay [2] and 4.32% in assay [3].

Take `c1ccc(CN2CCC(NCc3ccccc3-c3ccc(CNCc4ccc5c(c4)OCO5)cc3)CC2)cc1`: the inhibition in assay [1] came out at 11.8%; in assay [2], 10.4%; in assay [3], 9.54%.

`CC(=O)C1=NN(c2ccc(C)cc2)C(c2cccs2)N1c1ccccc1` (stereo not drawn): the inhibition in assay [1] turned out to be 2.5%; in assay [2] it was 2.74%; in assay [3] it was 2.11%.

In the case of `O=C(CCc1c[nH]cn1)Nc1cccc(-c2cccc(-c3nc4ccccc4[nH]3)c2)c1`, the inhibition is 14.3% in assay [1], 13.2% in assay [2] and 11.3% in assay [3].

For the molecule `COc1ccc(CN2CCCC(Nc3ccc(F)c(F)c3)C2)c(O)c1` (stereo not drawn), the inhibition in assay [1] amounted to 2.58%; in assay [2], 1.39%; in assay [3] it was 3.1%.

In the case of `Cc1cc(N2CCN(CC3CCCCC3)CC2)nc(Nc2ccc(Br)cc2)n1`, the inhibition in assay [1] turned out to be 1.47%; in assay [2], 3.17%; in assay [3], 0.54%.

On to `COc1ccc(Cn2c(Nc3cccc(C(F)(F)F)c3)nc3cc(C(=O)NC4CC4)cnc32)cc1Cl`, for which the inhibition is -1.9% in assay [1], -0.56% in assay [2] and -3.22% in assay [3].

Take `O=C(Nc1ccc(C(F)(F)F)cc1)c1cccc(S(=O)(=O)NC2CCN(Cc3ccccc3)C2)c1` (stereo not drawn): the inhibition is 4.37% in assay [1], 3.64% in assay [2] and 3.95% in assay [3].

Take `COc1ccc(NC(=O)[C@H](Cc2ccccc2)Nc2cc(C)nc(NCCc3ccccn3)n2)cc1`: the inhibition in assay [1] was 4.73%; in assay [2] it was 5.3%; in assay [3], -0.86%.

Take `COc1cc([N+](=O)[O-])ccc1NC(=O)c1cc(Cl)ccc1O`: the inhibition in assay [1] was 7.76%; in assay [2] it was 6.83%; in assay [3] it was 7.02%.

As to `CCN(CC)CCCC(C)Nc1ccnc2cc(C#N)ccc12` (stereo not drawn), the inhibition in assay [1] is -0.82%; in assay [2], -2.04%; in assay [3], -3.31%.

For `Nc1nccc2ccc(-c3ccc(OCc4ccccc4)cc3)cc12`, the figures for the inhibition in assay [1], in assay [2] and in assay [3] were 0.87%, 2.36% and 1.39%, respectively.

For `Cc1cc2nc(N/C(N)=N/C(=O)NC3CCCCC3)nc(C)c2cc1C`, the inhibition is 3.18% in assay [1], 3.48% in assay [2] and 0.78% in assay [3].

In the case of `CN(C)c1cccc2c1nc(-c1ccc3c(c1)CCO3)n2CCNCc1ccccc1`, the inhibition is 11.7% in assay [1], 8.56% in assay [2] and 5.57% in assay [3].

For `O=C(Nc1ccc(C(=O)N2CCN(CCN3CCN(c4cccc(C(F)(F)F)c4)CC3)CC2)cc1)c1cc(Cl)cc(Cl)c1`, the values for the inhibition in assay [1], in assay [2] and in assay [3] were 3.84%, 0.79% and 2.52%, respectively.

Regarding `Cc1cc(N)c2cc(NC(=O)c3ccc4ccccc4c3)ccc2n1`, the inhibition in assay [1] is 3.68%; in assay [2] it was 4.64%; in assay [3], 3.57%.

For `O=C(N/C=N/c1cc([N+](=O)[O-])c(-c2ccncc2)n1-c1ccccc1)c1cccc(O)c1`, the inhibition in assay [1] came to 0.21%; in assay [2] it was 0.41%; in assay [3], 0.38%.

Consider `CC(C)c1ccc(CN2CCC(NC(=O)c3ccc(-c4cccc(F)c4)s3)CC2)cc1`, for which the inhibition in assay [1] was 1.18%; in assay [2], -0.01%; in assay [3] it was -0.6%.

For `O=C(C=Cc1ccc(Cl)c(Cl)c1)NCCCCCN1CCCC(CCCNS(=O)(=O)c2cccc3cccnc23)C1` (stereo not drawn), the inhibition is 5.85% in assay [1], 5.36% in assay [2] and -0.71% in assay [3].

For `Cn1cncc1C(=O)NC1CCN(c2ccnc(Nc3ccc(F)cc3)n2)C1` (stereo not drawn), the inhibition is 0.07% in assay [1], -0.1% in assay [2] and 0.61% in assay [3].

For orientation: inhibition means the change of the read-out against control, counted positive when it falls.
